Among the test systems are DU-145 prostate; K-562 leukemia; MALME-3M melanoma; MDA-MB-231 breast; RXF 393 renal; SF-268 CNS; SF-295 CNS; SF-539 CNS; UACC-257 melanoma; M14 melanoma.
Holding throughout (assay): NCI-60 one-dose screen, 48 h (100 = growth as untreated, 0 = no growth, -100 = all killed)

The structures appear in SMILES notation. Where “and” joins values, the source holds several entries; their conditions need not be identical. Equal values may be shown once. About 83,000 compounds went through this panel and 20% of them were active in at least one assay; those are over-represented in the sample as a whole.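 Interpretation: 100, growth as untreated; towards 0, rising growth inhibition; 0, no net growth; 0 to -100, cell death. Compounds scoring below 10 were considered active.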 Values without a mark were called inactive. Calls of active or inactive are those of the source.

As for `COc1cc(N=Nc2ccc(O)c3ncccc23)c2ncccc2c1`, the growth in the assay with DU-145 prostate (10 µM unless noted) was 31%; in the assay on K-562 leukemia (10 µM unless noted) it was 10.9%; with MALME-3M melanoma (10 µM unless noted), 35.5%; in the assay on MDA-MB-231 breast (10 µM unless noted) it was 37.3%; with RXF 393 renal (10 µM unless noted), 52.5%; in the assay with SF-268 CNS (10 µM unless noted) it was 18.3%. In addition, the growth was 67.8% with SF-295 CNS (10 µM unless noted), 10.1% in the assay with SF-539 CNS (10 µM unless noted), 74.4% with UACC-257 melanoma (10 µM unless noted) and 25.9% with M14 melanoma (10 µM unless noted).
Turning to `N#CC1C(=O)c2ccccc2C1c1ccccc1` (stereo not drawn), the growth is 109% and 104% in the assay on DU-145 prostate (10 µM unless noted); 120% and 101% in the assay with K-562 leukemia (10 µM unless noted); 96% and 106% in the assay on MALME-3M melanoma (10 µM unless noted); 104% and 120% in the assay on MDA-MB-231 breast (10 µM unless noted); 94.7% and 124% in the assay on RXF 393 renal (10 µM unless noted); 104% and 101% in the assay on SF-268 CNS (10 µM unless noted). Moreover, the growth with SF-295 CNS (10 µM unless noted) is 96% and 109%; in the assay with SF-539 CNS (10 µM unless noted), 110% and 107%; with UACC-257 melanoma (10 µM unless noted), 113% and 99.1%; in the assay on M14 melanoma (10 µM unless noted) it was 104% and 105%.
Turning to `COc1cc(NS(=O)(=O)C(C)C)cc(-c2cc(-c3ccc(N4CCNCC4)cc3)cnc2N)c1`, the growth in the assay on DU-145 prostate (10 µM unless noted) is 90.8%; in the assay on K-562 leukemia (10 µM unless noted), 5.48% (active); in the assay with MALME-3M melanoma (10 µM unless noted) it was 79.6%; in the assay with MDA-MB-231 breast (10 µM unless noted) it was 89.8%; in the assay with RXF 393 renal (10 µM unless noted) it was 41%; in the assay on SF-268 CNS (10 µM unless noted), 70.3%. Moreover, the growth was 91.7% with SF-295 CNS (10 µM unless noted), 58.3% in the assay on SF-539 CNS (10 µM unless noted), 91.4% in the assay on UACC-257 melanoma (10 µM unless noted) and 58.6% with M14 melanoma (10 µM unless noted).
For the compound `CCOc1nc(-c2ccccc2)cc2c(O)c(C(=O)N/N=C/c3ccc(N(C)C)cc3)[nH]c(=O)c12`, the growth was 120% in the assay with DU-145 prostate (10 µM unless noted); 105% with K-562 leukemia (10 µM unless noted); 135% in the assay with MALME-3M melanoma (10 µM unless noted); 98.8% in the assay on MDA-MB-231 breast (10 µM unless noted); 123% with RXF 393 renal (10 µM unless noted); 104% in the assay on SF-268 CNS (10 µM unless noted). Further, the growth was 111% in the assay on SF-295 CNS (10 µM unless noted), 99.7% in the assay on SF-539 CNS (10 µM unless noted), 125% in the assay with UACC-257 melanoma (10 µM unless noted) and 119% with M14 melanoma (10 µM unless noted).
For `Cn1cc2c(=O)nc3c(-c4nc5ccccc5[nH]4)n[nH]n3c2n1`, the growth is 71.8% with DU-145 prostate (10 µM unless noted); 61.1% with K-562 leukemia (10 µM unless noted); 74.1% in the assay on MALME-3M melanoma (10 µM unless noted); 100% in the assay with MDA-MB-231 breast (10 µM unless noted); 78.1% in the assay with RXF 393 renal (10 µM unless noted); 74.2% in the assay with SF-268 CNS (10 µM unless noted). Further, the growth is 106% in the assay on SF-295 CNS (10 µM unless noted), 97% with SF-539 CNS (10 µM unless noted), 72.9% in the assay on UACC-257 melanoma (10 µM unless noted) and 75.8% with M14 melanoma (10 µM unless noted).
On to `CC(=O)/C=C/c1ccc(OCc2ccc(C(C)(C)C)cc2)cc1`, for which the growth is 89% in the assay with DU-145 prostate (10 µM); 61% in the assay with DU-145 prostate (100 µM); 39.1% in the assay on K-562 leukemia (10 µM); 13.4% in the assay with K-562 leukemia (100 µM); 86.4% in the assay with MALME-3M melanoma (10 µM); 29% with MALME-3M melanoma (100 µM). The growth with MDA-MB-231 breast (10 µM) is 84.2%; with MDA-MB-231 breast (100 µM), -39.2% (active); with RXF 393 renal (10 µM), 94.6%; in the assay with RXF 393 renal (100 µM), 1.8% (active); with SF-268 CNS (10 µM), 94.2%; with SF-268 CNS (100 µM) it was 42.3%. For the same compound, the growth is 69.6% with SF-295 CNS (10 µM); 27.2% in the assay on SF-295 CNS (100 µM); 78.4% with SF-539 CNS (10 µM); 34.1% with SF-539 CNS (100 µM); 70.6% in the assay with UACC-257 melanoma (10 µM); 2.75% (active) in the assay on UACC-257 melanoma (100 µM). Also, the growth with M14 melanoma (10 µM) was 67%; in the assay with M14 melanoma (100 µM) it was 10.5%.
Turning to `Nc1ccc(-c2nc3ccc4[nH]ncc4c3c3c2CCCC3)cc1F`, the growth is 38.6% with DU-145 prostate (10 µM unless noted); 30.2% in the assay on K-562 leukemia (10 µM unless noted); 28.3% in the assay on MALME-3M melanoma (10 µM unless noted); 37.6% with MDA-MB-231 breast (10 µM unless noted); -13% (active) with RXF 393 renal (10 µM unless noted); 39.9% in the assay on SF-268 CNS (10 µM unless noted). The growth was 37.8% with SF-295 CNS (10 µM unless noted), 24.5% in the assay with SF-539 CNS (10 µM unless noted), 26.6% in the assay with UACC-257 melanoma (10 µM unless noted) and 24.9% in the assay with M14 melanoma (10 µM unless noted).
With `OCCN1CCN(CC/C=C2\c3ccccc3Sc3ccc(Cl)cc32)CC1`, the growth was 17.1% and 65% in the assay on DU-145 prostate (10 µM unless noted); -90.8% (active) and -68.9% (active) in the assay with K-562 leukemia (10 µM unless noted); -53.2% (active) in the assay on MALME-3M melanoma (10 µM unless noted); 29.3% and 44.8% in the assay with MDA-MB-231 breast (10 µM unless noted); 23.5% in the assay on RXF 393 renal (10 µM unless noted); 51.7% and 46.6% with SF-268 CNS (10 µM unless noted). The growth with SF-295 CNS (10 µM unless noted) was 47.6% and 31%; in the assay with SF-539 CNS (10 µM unless noted), 31.8% and 59.7%; in the assay on UACC-257 melanoma (10 µM unless noted) it was -83.9% (active) and -94.1% (active); with M14 melanoma (10 µM unless noted), -98.7% (active) and -88.3% (active).
As to `OCc1cc(CN2CCCCC2)c(O)c2ncccc12`, the growth was 49.5% in the assay with DU-145 prostate (10 µM unless noted); 55.5% in the assay with K-562 leukemia (10 µM unless noted); 62.8% in the assay with MALME-3M melanoma (10 µM unless noted); 49.5% in the assay with MDA-MB-231 breast (10 µM unless noted); 73.8% with RXF 393 renal (10 µM unless noted); 48.2% in the assay with SF-268 CNS (10 µM unless noted). Further, the growth in the assay with SF-295 CNS (10 µM unless noted) was 60.6%; in the assay on SF-539 CNS (10 µM unless noted), 54%; in the assay on UACC-257 melanoma (10 µM unless noted), 77.8%; in the assay on M14 melanoma (10 µM unless noted) it was 36.2%.
For `CN(C)CCNc1ncc(F)c(-c2cnc3cc(-c4cnn(C)c4)ccn23)n1`, the growth in the assay on DU-145 prostate (0.005 µM) is 107%; with DU-145 prostate (30 µM), 27.5%; in the assay on K-562 leukemia (0.005 µM), 102%; with K-562 leukemia (30 µM), 41.6%; in the assay on MALME-3M melanoma (0.005 µM), 99.7%; in the assay on MALME-3M melanoma (30 µM), 53.5%. In addition, the growth in the assay with MDA-MB-231 breast (0.005 µM) was 98.4%; in the assay with MDA-MB-231 breast (30 µM), 54.3%; in the assay with RXF 393 renal (10 µM unless noted), 110% [0.005 µM]; in the assay with SF-268 CNS (0.005 µM), 100%; with SF-268 CNS (30 µM), 57.7%; in the assay with SF-295 CNS (0.005 µM), 102%. Moreover, the growth is 70.8% in the assay with SF-295 CNS (30 µM); 97.2% in the assay with SF-539 CNS (0.005 µM); 46.3% in the assay on SF-539 CNS (30 µM); 100% in the assay with UACC-257 melanoma (0.005 µM); 93.5% in the assay with UACC-257 melanoma (30 µM); 107% [0.005 µM] with M14 melanoma (10 µM unless noted).
Regarding `N#Cc1c(-c2cccc(F)c2)cc(-c2cccnc2)[nH]c1=O`, the growth with DU-145 prostate (10 µM unless noted) was 107%; in the assay on K-562 leukemia (10 µM unless noted), 95.3%; with MALME-3M melanoma (10 µM unless noted), 103%; with MDA-MB-231 breast (10 µM unless noted), 104%; in the assay on RXF 393 renal (10 µM unless noted) it was 112%; with SF-268 CNS (10 µM unless noted), 103%. The growth in the assay with SF-295 CNS (10 µM unless noted) was 102%; in the assay with SF-539 CNS (10 µM unless noted), 99.3%; in the assay with UACC-257 melanoma (10 µM unless noted) it was 112%; in the assay with M14 melanoma (10 µM unless noted) it was 102%.

The record behind these values is PubChem BioAssay (NCI).
